Source: PubChem BioAssay AID652141 (The Scripps Research Institute Molecular Screening Center, 2013)
The campaign covered roughly 5,600 compounds. About 4,500 (80%) were called active. So high a share suggests a set chosen from earlier hits. Not all results are given here. Unmarked numbers belong to inactive results. Rule as the data show it: active = inhibition above about 10%; inactive = the rest.

assay: inhibition of coupled GDH and TPI enzymes – biochemical, fluorescence, high throughput, artefact control for M. tuberculosis FBA inhibitor project (AID 652141); conditions: GDH-TPI coupled enzyme counterscreen, at 1 µM, stronger effect = higher value

Structure (SMILES)	inhibition
CCN(CC)c1ccc2cc(C(=O)O)c(=O)oc2c1	17.4% (active)
COCCNc1nc(-n2nc(C)cc2C)nc2sc3c(c12)CCCC3	97.7% (active)
O=C(c1cc(-c2ccco2)nc2ccccc12)N(Cc1nnc(-c2ccc(Cl)cc2)o1)C1CC1	72.7% (active)
COc1ccc2oc(=O)c(C(=O)N3CCCC3)cc2c1	99.7% (active)
CC(Nc1nc(N2CCOCC2)nc2ccccc12)c1ccccc1 (stereo not drawn)	31% (active)
Cc1cnc(C(=O)OCC(=O)N2CCc3ccccc32)cn1	99.3% (active)
Fc1ccc(N2N=C(c3cccs3)CC2c2ccco2)c(F)c1 (stereo not drawn)	-3.03%
Cn1cccc1-c1nc2ccccc2n1C	9.72%
CCC(=O)Nc1ccc2nn(-c3ccc(F)cc3)nc2c1	70% (active)
CN(C)Cc1c(O)ccc2c(=O)c(-c3ccccc3Cl)coc12	3.78%
Cc1cc(C)c2nc3nc(C)cc(C)c3c(N)c2c1	22.9% (active)
CCOC(=O)N1CCN(C(=O)c2cc3c(ccc4ccccc43)oc2=O)CC1	-8.26%
Cn1cc(-c2ccccc2)cc(C#N)c1=O	79.8% (active)
O=C1CC2(CCCCC2)Oc2ccc(OCC(=O)N3CCOCC3)cc21	0.92%
CCCc1cc(=O)oc2c(C)c(OCC(=O)N3CCC(C(=O)O)CC3)ccc12	-7.26%
COCC(C)OC(=O)c1c(N)n(CCCN2CCOCC2)c2nc3ccccc3nc12 (stereo not drawn)	-2.55%
Cc1coc2c1c(C)cc1oc(=O)c(CC(=O)NCC(=O)N[C@H](C(=O)O)C(C)C)c(C)c12	49.8% (active)
Cc1ccn2c(c1)nc(=O)c1cc(S(=O)(=O)N3CCC(C)CC3)ccc12	-0.78%
CCOc1ccc(-c2nnc(-c3ccco3)o2)cc1	65% (active)
CN1C(=O)c2ccc(NC(=O)C3CCCCC3)cc2C1=O	-2.4%
CCOc1c2ccc(C(=O)NCc3ccc4c(c3)OCO4)cc2nn1C	68.1% (active)

Structure (SMILES)	inhibition
COc1ccc(-c2cc(C(=O)Nc3ccccc3O)c3ccccc3n2)cc1	114% (active)
Cn1c(-c2ccco2)nc2cc3ccccc3cc21	36.5% (active)
CC(C)(C)OC(=O)NNc1c2ccccc2nc2ccccc12	-5.25%
COC(=O)c1noc(C)c1-c1ccnn1C(=O)c1ccc(Cl)cc1	38.9% (active)
O=C1OCCN1C(=O)[C@H]1[C@H](c2ccc(F)cc2)C(c2ccccc2)=NN1c1ccc(Br)cc1	38.6% (active)
Brc1cnc2ccccc2c1N1CCCCC1	60.2% (active)
CCCCn1c(-c2cccc(C)c2)nc2cc3[nH]c(=O)c(C(C)C)nc3cc21	33.5% (active)
CC[C@@H]1Cc2cc(O)ccc2C2=C1c1ccc(O)cc1C[C@H]2CC	79.8% (active)
COc1ccc2sc(-c3ccc(N(C)C)cc3)c(-c3ccc4cc[nH]c4c3)c2c1	55.2% (active)
COc1ccc2c(c1OC)C(=O)N(c1ncn[nH]1)C2	53% (active)
Cc1cccc(NC(=O)c2sc3nc(N4CCOCC4)c4c(c3c2N)CCCC4)c1	77% (active)
Cc1cc(=O)oc2c1ccc1ccccc12	71.6% (active)
c1ccc2c(NC3C4CC5CC(C4)CC3C5)nc(N3CCOCC3)nc2c1 (stereo not drawn)	95.8% (active)
COc1cc(/C=C/c2ccc(/C=C/c3cc(OC)c(OC)c(OC)c3)cc2)cc(OC)c1OC	11.4% (active)
Cc1nn(C)c(Oc2ccccc2)c1CCNS(=O)(=O)c1ccc(F)cc1	124% (active)
CCN(C(=O)COC(=O)c1ccc(COc2ccc3c(C)cc(=O)oc3c2)cc1)C1CCS(=O)(=O)C1 (stereo not drawn)	-0.6%
Cc1cc(C)nc(SCc2cn3c(C)cc(C)nc3n2)n1	69.3% (active)
O=C(Nc1ccc(-c2nnc(-c3ccccc3)o2)cc1)C1CCCO1 (stereo not drawn)	-0.52%
O=c1oc2ccccc2cc1-c1cn(-c2ccccc2)c(=S)[nH]1	13.5% (active)
COc1ccc(-n2cc(CNC3CCOCC3)c(-c3cccc(F)c3)n2)cc1	15.8% (active)
COc1cccc(NC(=O)CN(C)CC(=O)Nc2ccc3c(c2)CCC3)c1	73.6% (active)

Structure (SMILES)	inhibition
COc1cc(OC)cc(C(=O)Nc2ccc(-c3nc4ccccc4o3)c(O)c2)c1	135% (active)
Nc1nc2n(n1)C(c1ccco1)CC(c1ccc(Cl)c(Cl)c1)N2 (stereo not drawn)	199% (active)
COc1ccc(C2CC(c3cccs3)=NN2c2ccccc2)cc1 (stereo not drawn)	23.7% (active)
N#Cc1c(N)n(CCOC(=O)c2ccc(Cl)cc2)c2nc3ccccc3nc12	27.5% (active)
CCOC(=O)CSc1nc2c(c(=O)n(Cc3ccccc3Cl)c(=O)n2C)n1C	28.5% (active)
COCc1cc(=O)[nH]c2cc(NC(=O)C(F)(F)F)c(C)cc12	67.2% (active)
c1cc(-c2ccc3[nH]ccc3c2)n2ccnc2c1	62.4% (active)
COc1ccc(-c2ccc(C(=O)NCCN3CCOCC3)c3occc23)c(C)c1	56.7% (active)
O=C(NCCCN1CCOCC1)c1cnn2c(-c3ccccc3)cc(-c3ccccc3)nc12	79.2% (active)
CCCN(C(=O)CSc1nnc(N)s1)c1c(N)n(Cc2ccccc2)c(=O)[nH]c1=O	48% (active)
O=C(NCc1cccc(Cl)c1)C1=CC=CN2CCS(=O)(=O)N=C12	-4.53%
CC(=O)Nc1ccc(-c2nc3ccccc3o2)cc1	-2.16%
CC1(C(=O)NCc2ccc(F)c(F)c2)Cc2c(-c3ccc4c(c3)OCO4)ccnc2O1 (stereo not drawn)	108% (active)
CCc1c(C)nc2cc(-c3cccs3)[nH]n2c1=O	19.6% (active)
O=C(Nc1cccc2ccccc12)N1CCN(Cc2ccc3c(c2)OCO3)CC1	34.8% (active)
Cc1noc(C)c1COc1ccc2ccc(=O)oc2c1	42.7% (active)
CCOC(=O)c1[nH]c2ccc(OC)cc2c1NC(=O)N1CCOCC1	100% (active)
Cc1cc(=O)oc2c3c(cc(OCC(=O)NCC(O)c4ccccc4)c12)OC(C)(C)CC3 (stereo not drawn)	46.9% (active)
Cc1ccc2nc(/C(C#N)=C\c3ccc(OC(=O)c4cccs4)cc3)[nH]c2c1	39% (active)
COc1ccc(-c2nc3cc(C)ccn3c2NC2CCCCC2)cc1SC1CCCCC1	41.2% (active)
CCOC(=O)N1CCC(NC(=O)c2cnn3ccccc23)CC1	33.9% (active)
